Measured values as given in PubChem BioAssay AID720728 (Molecular Libraries Program, Specialized Chemistry Center, …, 2013).
Activity calls are given as the source filed them. No rule for the calls is given here.

Experiment: mtPTP inhibition measured by calcium retention, dose response, biochemical, dry powder samples, uHTS hits, isolated mitochondria (AID 720728)
Settings: calcium retention capacity

SMILES	CRC/CRC0 ratio at 50 uM (fold over control, higher = inhibition)
CN(C)CCCN1c2ccccc2Sc2ccc(Cl)cc21	1.97 fold (active)
C=CCNCCOc1ccc(C(C)(C)c2ccccc2)cc1	1.95 fold (active)
C=CCNCCOCCOc1ccc(Cl)cc1C(C)(C)C	1.81 fold (active)
COc1cc(NC(=O)c2cc(-c3cccc(O)c3)on2)cc(OC)c1OC	1.93 fold (active)
O=C(CC1NCCc2ccccc21)Nc1ccc(Cl)cc1 (stereo unspecified)	1.65 fold (active)
COc1ccc(C)c2sc(N(CCCN(C)C)C(=O)CS(=O)(=O)c3ccc(F)cc3)nc12	1.4 fold (active)
Cc1cc(C)c2nc(N(CCCN(C)C)C(=O)C3=COCCO3)sc2c1	1.4 fold (active)
CCN(CC)c1ccc(NC(=O)c2cc(Cl)ccc2OC)cc1	0.622 fold (active)
N#Cc1c(NCCN)nc(-c2ccco2)c2c1CCCC2	1.81 fold (active)
CC(C)(C)c1ccccc1OCCCCCNCCO	1.82 fold (active)
Cc1ccc2nc(N(CCN(C)C)C(=O)/C=C/c3cccs3)sc2c1	1.28 fold (active)
COC(=O)c1c(NC(=O)C2CCCCC2)sc2c1CC(C)(C)NC2(C)C	2.05 fold (active)
N=c1sccn1CC(=O)Nc1cccc(Oc2ccccc2)c1	1.91 fold (active)
CNCCC=C1c2ccccc2CCc2ccccc21	1.66 fold (active)
CCN(CC)CCCN=Cc1c(O)n(Cc2ccccc2)c(=O)c2ccccc12	1.3 fold (active)
COc1ccc(-n2cc(CNC3CCN(C)CC3)c(-c3cccc(F)c3)n2)cc1	1.5 fold (active)
Cc1ccc2nc(N(CCCN(C)C)C(=O)CCc3ccccc3)sc2c1	1.61 fold (active)
CCOC(=O)N1CCN(S(=O)(=O)c2ccc(C(=O)N(CCCN(C)C)c3nc4c(C)c(C)ccc4s3)cc2)CC1	1.51 fold (active)
C=CCNCCCOc1ccc(C)cc1Br	1.53 fold (active)
COCCCNCCCOc1ccc(Cl)cc1C(C)(C)C	2.13 fold (active)
CNCCCC12CCC(c3ccccc31)c1ccccc12	1.82 fold (active)
Cc1cc(C)c2nc(N(CCCN(C)C)C(=O)c3ccc(S(=O)(=O)N4CCCCCC4)cc3)sc2c1	1.57 fold (active)
COc1ccc(Cl)cc1C(=O)Nc1ccc(CN2CCCCC2)cc1	2.57 fold (active)
COc1cc(CNCCO)cc(Cl)c1OCc1ccccc1Cl	1.81 fold (active)
CC1CCCN(CCC(=O)c2ccc(Br)cc2)C1 (stereo unspecified)	2.73 fold (active)
CN1CCC[C@@H]1CCO[C@](C)(c1ccccc1)c1ccc(Cl)cc1	1.81 fold (active)
